Results taken from PubChem BioAssay AID1159580 (chemical genetic matrix, 2015).
Hit rate of the full screen: of about 5,500 compounds, about 2,000 (36%) were called active. Not shown: some 18% with an inconclusive outcome. No stated cut-off is given here; in the data, active means normalized growth mostly below about 0.91 (no sharp cut-off); inconclusive means no clear call, values can overlap the other calls; inactive means mostly above about 0.92. The list shows a part of the results.

Assay: chemical genetic growth profiling, strain panel (AID 1159580);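 further: tested at 20 µM; growth read once vehicle control cultures reached saturation at 30 °C; 1 = growth at the plate median or of vehicle wells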
Details: growth OD
[1] = S. cerevisiae deletion strains, locus YAL040C, strain CLN3, stronger effect = lower value
[2] = S. cerevisiae deletion strains, locus YCL061C, strain MRC1 (second series), stronger effect = lower value
[3] = S. cerevisiae deletion strains, locus YDR363W, strain ESC2, stronger effect = lower value
[4] = S. cerevisiae deletion strains, locus YER002W, strain NOP16, stronger effect = lower value
[5] = S. cerevisiae deletion strains, locus YJR075W, strain HOC1, stronger effect = lower value
[6] = S. cerevisiae deletion strains, locus YMR263W, strain SAP30, stronger effect = lower value
[7] = S. cerevisiae deletion strains, locus YMR307W, strain GAS1, stronger effect = lower value
[8] = S. cerevisiae deletion strains, locus YNL175C, strain NOP13, stronger effect = lower value
[9] = S. cerevisiae deletion strains, locus YNL197C, strain WHI3, stronger effect = lower value
[10] = S. cerevisiae deletion strains, locus YNL224C, strain SQS1, stronger effect = lower value
[11] = S. cerevisiae deletion strains, locus YNL322C, strain KRE1, stronger effect = lower value
[12] = S. cerevisiae deletion strains, locus YOR083W, strain WHI5 (second series), stronger effect = lower value
[13] = S. cerevisiae deletion strains, locus YPL055C, strain LGE1, stronger effect = lower value
[14] = S. cerevisiae deletion strains, locus YPL241C, strain CIN2, stronger effect = lower value
[15] = S. cerevisiae deletion strains, locus YAL013W, strain DEP1, stronger effect = lower value
[16] = S. cerevisiae deletion strains, locus YGR078C, strain PAC10, stronger effect = lower value
[17] = S. cerevisiae deletion strains, locus YNL153C, strain GIM3, stronger effect = lower value
[18] = S. cerevisiae deletion strains, locus YAR019C, strain CDC15, stronger effect = lower value
[19] = S. cerevisiae deletion strains, locus YBL105C, strain PKC1, stronger effect = lower value
[20] = S. cerevisiae deletion strains, locus YBR135W, strain CKS1, stronger effect = lower value
[21] = S. cerevisiae deletion strains, locus YBR136W, strain MEC1, stronger effect = lower value
[22] = S. cerevisiae deletion strains, locus YBR160W, strain CDC28, stronger effect = lower value
[23] = S. cerevisiae deletion strains, locus YDL017W, strain CDC7, stronger effect = lower value
[24] = S. cerevisiae deletion strains, locus YDL028C, strain MPS1, stronger effect = lower value
[25] = S. cerevisiae deletion strains, locus YDL101C, strain DUN1, stronger effect = lower value
[26] = S. cerevisiae deletion strains, locus YDL108W, strain KIN28, stronger effect = lower value
[27] = S. cerevisiae deletion strains, locus YDL132W, strain cdc53, stronger effect = lower value
[28] = S. cerevisiae deletion strains, locus YDL214C, strain PRR2, stronger effect = lower value
[29] = S. cerevisiae deletion strains, locus YDR052C, strain DBF4, stronger effect = lower value
[30] = S. cerevisiae deletion strains, locus YDR054C, strain cdc34, stronger effect = lower value
[31] = S. cerevisiae deletion strains, locus YDR226W, strain ADK1, stronger effect = lower value
[32] = S. cerevisiae deletion strains, locus YDR477W, strain SNF1, stronger effect = lower value
[33] = S. cerevisiae deletion strains, locus YER123W, strain YCK3, stronger effect = lower value
[34] = S. cerevisiae deletion strains, locus YER133W, strain GLC7, stronger effect = lower value
[35] = S. cerevisiae deletion strains, locus YFL009W, strain cdc4, stronger effect = lower value
[36] = S. cerevisiae deletion strains, locus YFL029C, strain CAK1, stronger effect = lower value
[37] = S. cerevisiae deletion strains, locus YFR003C, strain YPI1, stronger effect = lower value
[38] = S. cerevisiae deletion strains, locus YFR019W, strain FAB1, stronger effect = lower value
[39] = S. cerevisiae deletion strains, locus YFR028C, strain CDC14, stronger effect = lower value
[40] = S. cerevisiae deletion strains, locus YGR040W, strain KSS1, stronger effect = lower value
[41] = S. cerevisiae deletion strains, locus YGR052W, strain FMP48, stronger effect = lower value
[42] = S. cerevisiae deletion strains, locus YGR092W, strain DBF2, stronger effect = lower value
[43] = S. cerevisiae deletion strains, locus YHR030C, strain SLT2, stronger effect = lower value
[44] = S. cerevisiae deletion strains, locus YHR079C, strain IRE1, stronger effect = lower value
[45] = S. cerevisiae deletion strains, locus YHR082C, strain KSP1, stronger effect = lower value
[46] = S. cerevisiae deletion strains, locus YHR205W, strain SCH9, stronger effect = lower value
[47] = S. cerevisiae deletion strains, locus YIL147C, strain SLN1, stronger effect = lower value
[48] = S. cerevisiae deletion strains, locus YJL095W, strain BCK1, stronger effect = lower value
[49] = S. cerevisiae deletion strains, locus YJL128C, strain PBS2, stronger effect = lower value
[50] = S. cerevisiae deletion strains, locus YJL157C, strain FAR1, stronger effect = lower value
[51] = S. cerevisiae deletion strains, locus YJR016C, strain ILV3, stronger effect = lower value
[52] = S. cerevisiae deletion strains, locus YJR066W, strain TOR1 (second series), stronger effect = lower value
[53] = S. cerevisiae deletion strains, locus YJR066W, strain TOR1, stronger effect = lower value
[54] = S. cerevisiae deletion strains, locus YKL048C, strain ELM1, stronger effect = lower value
[55] = S. cerevisiae deletion strains, locus YKL067W, strain YNK1, stronger effect = lower value
[56] = S. cerevisiae deletion strains, locus YKL101W, strain HSL1, stronger effect = lower value
[57] = S. cerevisiae deletion strains, locus YKL193C, strain SDS22, stronger effect = lower value
[58] = S. cerevisiae deletion strains, locus YKL203C, strain TOR2, stronger effect = lower value
[59] = S. cerevisiae deletion strains, locus YLR113W, strain HOG1, stronger effect = lower value
[60] = S. cerevisiae deletion strains, locus YLR133W, strain CKI1, stronger effect = lower value
[61] = S. cerevisiae deletion strains, locus YLR403W, strain SFP1, stronger effect = lower value
[62] = S. cerevisiae deletion strains, locus YML070W, strain DAK1, stronger effect = lower value
[63] = S. cerevisiae deletion strains, locus YMR001C, strain CDC5, stronger effect = lower value
[64] = S. cerevisiae deletion strains, locus YMR205C, strain PFK2 (second series), stronger effect = lower value
[65] = S. cerevisiae deletion strains, locus YMR277W, strain FCP1, stronger effect = lower value
[66] = S. cerevisiae deletion strains, locus YNL006W, strain LST8, stronger effect = lower value
[67] = S. cerevisiae deletion strains, locus YNL020C, strain ARK1, stronger effect = lower value
[68] = S. cerevisiae deletion strains, locus YNL161W, strain CBK1, stronger effect = lower value
[69] = S. cerevisiae deletion strains, locus YNL183C, strain NPR1, stronger effect = lower value
[70] = S. cerevisiae deletion strains, locus YNL207W, strain RIO2, stronger effect = lower value
[71] = S. cerevisiae deletion strains, locus YNL222W, strain SSU72, stronger effect = lower value
[72] = S. cerevisiae deletion strains, locus YNL307C, strain MCK1 (second series), stronger effect = lower value
[73] = S. cerevisiae deletion strains, locus YOL078W, strain AVO1, stronger effect = lower value
[74] = S. cerevisiae deletion strains, locus YOL136C, strain PFK27, stronger effect = lower value
[75] = S. cerevisiae deletion strains, locus YOR061W, strain CKA2, stronger effect = lower value
[76] = S. cerevisiae deletion strains, locus YOR119C, strain RIO1, stronger effect = lower value
[77] = S. cerevisiae deletion strains, locus YOR231W, strain MKK1, stronger effect = lower value
[78] = S. cerevisiae deletion strains, locus YOR329C, strain SCD5, stronger effect = lower value
[79] = S. cerevisiae deletion strains, locus YPL031C, strain PHO85, stronger effect = lower value
[80] = S. cerevisiae deletion strains, locus YPL153C, strain RAD53, stronger effect = lower value
[81] = S. cerevisiae deletion strains, locus YPL204W, strain HRR25, stronger effect = lower value
[82] = S. cerevisiae deletion strains, locus YPL209C, strain IPL1, stronger effect = lower value
[83] = S. cerevisiae deletion strains, locus YPL256C, strain CLN2, stronger effect = lower value
[84] = S. cerevisiae deletion strains, locus YPR025C, strain CCL1, stronger effect = lower value
[85] = S. cerevisiae deletion strains, locus YPR106W, strain ISR1, stronger effect = lower value
[86] = S. cerevisiae deletion strains, locus YPR111W, strain DBF20, stronger effect = lower value
[87] = S. cerevisiae deletion strains, strain NNK1, stronger effect = lower value
[88] = S. cerevisiae deletion strains, strain TSCII, stronger effect = lower value

Measured: normalized growth

COc1ccc2c(c1)[C@@]13CCCC[C@H]1[C@@H](C2)NCC3
inactive: [1] 0.998 | [2] 0.997 | [3] 0.951 | [4] 1.02 | [5] 0.988 | [6] 0.992 | [7] 0.973 | [8] 0.996 | [9] 1.03 | [10] 1.01 | [11] 0.991 | [12] 1 | [13] 0.983 | [14] 1

OCC1NCC(O)C(O)C1O (stereo not drawn)
inactive: [15] 1.02 | [1] 1.02 | [2] 1.01 | [3] 1.04 | [4] 1.01 | [16] 1 | [6] 1.01 | [7] 1.01 | S. cerevisiae deletion strains, locus YNL128W, strain TEP1, stronger effect = lower value 1.02 | [17] 1.02 | [8] 1.02 | [9] 1.01 | [10] 0.998 | [12] 1

O=C1CSC(c2cccnc2)N1c1ccc(Cl)cc1Cl (stereo not drawn)
inactive: [18] 0.986 | [19] 0.996 | [20] 0.994 | [21] 0.99 | [22] 0.994 | [23] 0.992 | [24] 0.992 | [25] 1 | [26] 0.985 | [27] 0.993 | [28] 0.931 | [29] 0.997 | [30] 0.987 | [31] 0.989 | [32] 0.919 | [33] 0.823 | [34] 0.897 | [35] 1 | [36] 0.98 | [37] 0.99 | [38] 0.796 | [39] 0.993 | [40] 0.93 | [41] 0.902 | [42] 0.972 | [43] 0.958 | [44] 0.964 | [45] 0.932 | [46] 0.98 | [47] 0.998 | [48] 0.906 | [49] 0.993 | [50] 0.948 | [51] 0.993 | [52] 0.893 | [53] 0.837 | [54] 1.01 | [55] 0.944 | [56] 0.993 | [57] 0.989 | [58] 0.945 | [59] 0.913 | [60] 0.962 | [61] 0.937 | [62] 0.939 | [63] 0.991 | [64] 0.968 | [65] 0.992 | [66] 0.986 | [67] 0.974 | [68] 0.985 | [69] 0.912 | [70] 0.998 | [71] 0.99 | [72] 0.952 | [73] 0.994 | [74] 0.919 | [75] 0.939 | [76] 0.919 | [77] 0.937 | [78] 0.99 | [79] 0.928 | [80] 0.933 | [81] 0.92 | [82] 0.989 | [83] 0.88 | [84] 0.984 | [85] 1.01 | [86] 1 | [87] 0.998 | [88] 0.989

O=c1c(Cl)c(-n2cccn2)cnn1-c1ccc(Cl)cc1Cl
active: [43] 0.71 | [59] 0.691 | [83] 0.831
inactive: [18] 0.93 | [19] 0.948 | [20] 0.943 | [21] 0.949 | [22] 0.96 | [23] 0.95 | [24] 0.954 | [25] 0.985 | [26] 0.962 | [27] 0.95 | [28] 0.906 | [29] 0.93 | [30] 0.913 | [31] 0.974 | [32] 0.893 | [33] 0.722 | [34] 0.909 | [35] 0.955 | [36] 0.916 | [37] 0.953 | [38] 0.956 | [39] 0.965 | [40] 0.883 | [41] 0.902 | [42] 0.539 | [44] 0.768 | [45] 0.988 | [46] 1.02 | [47] 0.955 | [48] 0.823 | [49] 0.94 | [50] 0.864 | [51] 0.932 | [52] 0.726 | [53] 0.901 | [54] 0.979 | [55] 0.903 | [56] 0.951 | [57] 0.936 | [58] 0.909 | [60] 0.943 | [61] 0.92 | [62] 0.917 | [63] 0.917 | [64] 0.926 | [65] 0.941 | [66] 0.934 | [67] 0.914 | [68] 0.931 | [69] 0.857 | [70] 0.968 | [71] 0.949 | [72] 0.901 | [73] 0.928 | [74] 0.951 | [75] 0.93 | [76] 0.947 | [77] 0.842 | [78] 0.943 | [79] 0.862 | [80] 0.84 | [81] 0.903 | [82] 0.954 | [84] 0.947 | [85] 0.986 | [86] 0.981 | [87] 0.97 | [88] 0.908

Cc1c(-c2ccnc(N)n2)nnn1-c1ccc(Cl)cc1Cl
inactive: [15] 1 | S. cerevisiae deletion strains, locus YBR229C, strain ROT2, stronger effect = lower value 0.974 | [25] 0.981 | S. cerevisiae deletion strains, locus YDR150W, strain NUM1, stronger effect = lower value 1.03 | S. cerevisiae deletion strains, locus YEL061C, strain CIN8, stronger effect = lower value 0.959 | [16] 0.985 | [43] 0.732 | S. cerevisiae deletion strains, locus YHR087W, strain rtc3, stronger effect = lower value 0.959 | S. cerevisiae deletion strains, locus YJL187C, strain SWE1, stronger effect = lower value 1.01 | S. cerevisiae deletion strains, locus YJR043C, strain POL32, stronger effect = lower value 1.01 | [5] 0.967 | S. cerevisiae deletion strains, locus YKL190W, strain CNB1, stronger effect = lower value 1.01 | S. cerevisiae deletion strains, locus YLR039C, strain RIC1, stronger effect = lower value 0.936 | S. cerevisiae deletion strains, locus YLR058C, strain SHM2 (second series), stronger effect = lower value 0.989 | S. cerevisiae deletion strains, locus YLR085C, strain ARP6, stronger effect = lower value 0.885 | S. cerevisiae deletion strains, locus YLR262C, strain YPT6, stronger effect = lower value 0.932 | S. cerevisiae deletion strains, locus YML094W, strain GIM5, stronger effect = lower value 0.988 | S. cerevisiae deletion strains, locus YMR219W, strain ESC1, stronger effect = lower value 1 | [6] 0.98 | [17] 0.991 | S. cerevisiae deletion strains, locus YNL298W, strain CLA4 (second series), stronger effect = lower value 0.973 | [11] 1.01 | S. cerevisiae deletion strains, locus YNR030W, strain Alg12, stronger effect = lower value 0.975 | S. cerevisiae deletion strains, locus YOL006C, strain TOP1, stronger effect = lower value 0.921 | [13] 1.08 | [14] 0.957 | S. cerevisiae deletion strains, locus YPR135W, strain CTF4, stronger effect = lower value 0.687 | S. cerevisiae strains, strain wild type, stronger effect = lower value 0.992
